The results in this text go back to PubChem BioAssay (EPA / NIEHS).

For orientation: AC50 means the concentration giving half of the maximal activity seen.

The source made the active and inactive calls. Rule for the calls: active = hit-call score of the fitted dose curve at least 0.9, where 1 is the maximum; inactive = score below 0.9.

Read-out in this assay: Human Leukocyte Antigen - DR isotype (HLADR), HLA-DRA (gene 3122)
Kind of assay: BSK_CASM3C_HLADR: BioMAP Diversity Plus: CASM3C Assay for Human Leukocyte Antigen - DR isotype (HLADR) Biomarker Activity (AID 2283043).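 Note: cell-surface HLA-DR protein level quantified by ELISA.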 As to conditions: primary human coronary artery smooth muscle cells; actives raise or lower the signal.
Regarding `CC(C)CC(C)O` (centres undefined), the result was inactive.
As for `CCN(CC)C(=S)SSC(=S)N(CC)CC`, the half-maximal activity concentration (AC50) was 31.2 µM (active).
With `FC(F)C(F)(F)COCC1CO1` (centres undefined), the result was inactive.
Same read-out and setting: to `OCCC(F)(F)C(F)(F)C(F)(F)C(F)(F)F` belongs “inactive”.
On the same count and under the same terms, to `CCCCN1C(=O)[C@@H]([C@H](O)C2CCCCC2)NC(=O)C12CCN(Cc1ccc(Oc3ccc(C(=O)O)cc3)cc1)CC2` belongs “inactive”.
On to `NC(=O)N1c2ccccc2C=Cc2ccccc21`, for which the result was inactive.
Take `CC(C)c1nnc2ccc(-c3ocnc3-c3cc(F)ccc3F)cn12`: the AC50 was 0.561 µM (active).
Consider `O=S(=O)(O)CCC(F)(F)C(F)(F)C(F)(F)C(F)(F)C(F)(F)C(F)(F)F`, for which the outcome was inactive.
Still for that read-out and setting: to `FC(F)=C(F)C(F)(F)C(F)(F)C(F)(F)C(F)(F)C(F)(F)C(F)(F)F` belongs “inactive”; to `Cc1ccc(S(=O)(=O)NC(=O)NN2CCCCCC2)cc1`, “inactive”; to `NC(N)=O`, “inactive”.
Take `CC[C@H](C)C(=O)O[C@H]1C[C@H](O)C=C2C=C[C@H](C)[C@H](CC[C@@H](O)C[C@@H](O)CC(=O)O)[C@H]21`: the outcome was inactive.
Still for that read-out and setting: for `CCCCCCCCN(C)C` the value was “inactive”.
Still for that read-out and setting: for `FC(F)(F)C(F)(F)C(F)(F)C(F)(F)C(F)(F)C(F)(F)I` the value was “inactive”; for `O=S(=O)(O)c1ccc(N=Nc2c(O)ccc3cc(S(=O)(=O)O)ccc23)cc1`, “inactive”; for `CCCCCCOC(=O)CC(CC(=O)OCCCCCC)(OC(=O)CCC)C(=O)OCCCCCC`, “inactive”.
Consider `c1ccc2ncccc2c1`, for which the outcome was inactive.
`OC[C@H]1O[C@@](CO)(O[C@H]2O[C@H](CO)[C@@H](O)[C@H](O)[C@H]2O)[C@@H](O)[C@@H]1O`: the outcome was inactive.
Regarding `C[C@@H](Oc1ccc(CNC(=O)c2cccnc2Oc2ccc3c(c2)OCO3)c(F)c1)C(=O)O`, the result was inactive.
